# Data taken from the supplement of paper PMC11732987, “Enantioselective OTUD7B fragment discovery through chemoproteomics screening and high-throughput optimisation” (Communications Chemistry, 2025).
# Unmarked numbers belong to inactive results.
# How the values were obtained:
# Assay in all cases: log2 ratio of Biotin-Ahx-Ub-VS probe labelling (fragment/DMSO); higher = less target engagement (more negative = stronger competition), active = hit call of the paper (q ≤ 0.05, log2 ratio ≤ -1)
# Conditions in all cases: compound concentration: 200 uM; treatment time: 3 h
# [1] = biological target: T1, USP42 (UniProt Q9H9J4)
# T1 sequence (whole entry): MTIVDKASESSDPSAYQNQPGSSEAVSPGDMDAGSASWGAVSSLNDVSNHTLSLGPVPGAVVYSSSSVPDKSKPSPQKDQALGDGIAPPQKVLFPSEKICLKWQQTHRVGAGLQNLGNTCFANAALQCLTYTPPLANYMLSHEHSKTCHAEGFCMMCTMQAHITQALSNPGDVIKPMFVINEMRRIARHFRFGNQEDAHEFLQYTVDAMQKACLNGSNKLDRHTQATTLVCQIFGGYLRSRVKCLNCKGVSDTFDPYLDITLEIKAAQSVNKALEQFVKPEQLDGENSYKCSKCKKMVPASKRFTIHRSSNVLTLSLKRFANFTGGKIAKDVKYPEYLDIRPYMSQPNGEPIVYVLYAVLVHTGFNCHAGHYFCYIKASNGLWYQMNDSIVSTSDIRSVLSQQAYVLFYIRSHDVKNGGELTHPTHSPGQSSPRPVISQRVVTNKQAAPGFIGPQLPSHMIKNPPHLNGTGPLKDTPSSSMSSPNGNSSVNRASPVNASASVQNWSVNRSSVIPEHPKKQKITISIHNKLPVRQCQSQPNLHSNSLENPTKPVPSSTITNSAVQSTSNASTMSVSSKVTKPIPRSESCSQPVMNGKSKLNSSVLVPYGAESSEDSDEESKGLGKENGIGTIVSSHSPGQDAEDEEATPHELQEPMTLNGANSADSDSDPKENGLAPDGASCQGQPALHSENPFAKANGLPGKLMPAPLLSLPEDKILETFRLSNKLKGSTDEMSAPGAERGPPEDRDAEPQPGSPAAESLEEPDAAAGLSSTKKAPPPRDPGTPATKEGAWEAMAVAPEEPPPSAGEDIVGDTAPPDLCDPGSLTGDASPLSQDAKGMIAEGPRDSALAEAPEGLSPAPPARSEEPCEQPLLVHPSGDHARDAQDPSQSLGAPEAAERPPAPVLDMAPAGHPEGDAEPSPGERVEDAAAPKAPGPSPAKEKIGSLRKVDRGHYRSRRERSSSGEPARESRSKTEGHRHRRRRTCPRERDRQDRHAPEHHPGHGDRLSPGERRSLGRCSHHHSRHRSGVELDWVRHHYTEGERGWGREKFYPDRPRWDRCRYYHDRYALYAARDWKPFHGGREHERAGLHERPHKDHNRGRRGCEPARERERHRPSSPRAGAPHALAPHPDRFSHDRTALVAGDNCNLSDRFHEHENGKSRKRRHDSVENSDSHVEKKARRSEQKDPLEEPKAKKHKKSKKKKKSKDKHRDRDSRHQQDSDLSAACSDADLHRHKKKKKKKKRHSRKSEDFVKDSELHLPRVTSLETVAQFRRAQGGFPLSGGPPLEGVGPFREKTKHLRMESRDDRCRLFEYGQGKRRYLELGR
# Outline: (§1)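 Each value is an average log2 ratio of fragment to vehicle, tested by unpaired t-test. The underlying Spectronaut label-free quantities were global-median-normalised, and only proteins with ≥2 unique peptides were included. Triplicate HEK293T lysate samples (495 µg) were exposed to fragment at 200 µM or vehicle for 3 h, then to Biotin-Ahx-Ub-VS at 0.5 µM final for 1 h, before NeutrAvidin enrichment of labelled DUBs, LysC and trypsin digestion, and diaPASEF LC-MS/MS.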
# [2] = biological target: USP46 (UniProt P62068)
# Outline: as §1
# [3] = biological target: T2, USP47 (UniProt Q96K76)
# T2 sequence (whole entry): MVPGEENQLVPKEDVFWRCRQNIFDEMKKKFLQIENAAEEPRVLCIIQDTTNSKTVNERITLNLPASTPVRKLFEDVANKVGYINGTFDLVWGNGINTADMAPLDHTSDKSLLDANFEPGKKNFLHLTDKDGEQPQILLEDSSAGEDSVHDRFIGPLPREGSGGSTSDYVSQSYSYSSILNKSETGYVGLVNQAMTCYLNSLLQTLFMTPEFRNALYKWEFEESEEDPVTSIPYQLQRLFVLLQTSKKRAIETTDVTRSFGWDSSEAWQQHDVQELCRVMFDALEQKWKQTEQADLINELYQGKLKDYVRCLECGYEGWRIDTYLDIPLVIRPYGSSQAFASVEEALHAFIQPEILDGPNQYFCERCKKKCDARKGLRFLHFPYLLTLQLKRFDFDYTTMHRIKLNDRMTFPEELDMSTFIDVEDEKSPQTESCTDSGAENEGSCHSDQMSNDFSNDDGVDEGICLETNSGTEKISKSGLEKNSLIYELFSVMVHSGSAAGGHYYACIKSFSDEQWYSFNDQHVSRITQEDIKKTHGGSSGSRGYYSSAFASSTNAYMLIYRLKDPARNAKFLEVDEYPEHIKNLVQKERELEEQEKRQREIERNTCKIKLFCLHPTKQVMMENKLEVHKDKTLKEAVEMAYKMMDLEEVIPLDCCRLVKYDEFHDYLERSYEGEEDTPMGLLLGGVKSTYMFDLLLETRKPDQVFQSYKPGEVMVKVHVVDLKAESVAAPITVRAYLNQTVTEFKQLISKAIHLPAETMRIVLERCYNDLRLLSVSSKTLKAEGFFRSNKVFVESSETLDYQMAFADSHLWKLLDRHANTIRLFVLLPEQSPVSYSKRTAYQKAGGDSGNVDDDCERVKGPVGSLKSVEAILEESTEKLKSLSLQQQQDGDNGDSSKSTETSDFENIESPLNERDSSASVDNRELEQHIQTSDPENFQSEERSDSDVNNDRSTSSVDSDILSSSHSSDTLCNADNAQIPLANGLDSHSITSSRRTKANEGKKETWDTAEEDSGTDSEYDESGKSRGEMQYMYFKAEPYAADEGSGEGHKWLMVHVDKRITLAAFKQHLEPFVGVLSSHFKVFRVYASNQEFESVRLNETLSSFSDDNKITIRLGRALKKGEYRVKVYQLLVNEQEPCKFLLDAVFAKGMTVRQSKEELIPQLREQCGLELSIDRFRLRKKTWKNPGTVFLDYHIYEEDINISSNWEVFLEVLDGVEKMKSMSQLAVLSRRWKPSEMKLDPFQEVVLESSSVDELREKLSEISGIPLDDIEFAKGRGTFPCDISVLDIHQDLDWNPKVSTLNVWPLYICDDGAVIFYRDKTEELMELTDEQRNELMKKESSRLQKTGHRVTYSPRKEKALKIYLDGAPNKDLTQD
# Outline: as §1
# [4] = biological target: T3, USP48 (UniProt Q86UV5)
# T3 sequence (whole entry): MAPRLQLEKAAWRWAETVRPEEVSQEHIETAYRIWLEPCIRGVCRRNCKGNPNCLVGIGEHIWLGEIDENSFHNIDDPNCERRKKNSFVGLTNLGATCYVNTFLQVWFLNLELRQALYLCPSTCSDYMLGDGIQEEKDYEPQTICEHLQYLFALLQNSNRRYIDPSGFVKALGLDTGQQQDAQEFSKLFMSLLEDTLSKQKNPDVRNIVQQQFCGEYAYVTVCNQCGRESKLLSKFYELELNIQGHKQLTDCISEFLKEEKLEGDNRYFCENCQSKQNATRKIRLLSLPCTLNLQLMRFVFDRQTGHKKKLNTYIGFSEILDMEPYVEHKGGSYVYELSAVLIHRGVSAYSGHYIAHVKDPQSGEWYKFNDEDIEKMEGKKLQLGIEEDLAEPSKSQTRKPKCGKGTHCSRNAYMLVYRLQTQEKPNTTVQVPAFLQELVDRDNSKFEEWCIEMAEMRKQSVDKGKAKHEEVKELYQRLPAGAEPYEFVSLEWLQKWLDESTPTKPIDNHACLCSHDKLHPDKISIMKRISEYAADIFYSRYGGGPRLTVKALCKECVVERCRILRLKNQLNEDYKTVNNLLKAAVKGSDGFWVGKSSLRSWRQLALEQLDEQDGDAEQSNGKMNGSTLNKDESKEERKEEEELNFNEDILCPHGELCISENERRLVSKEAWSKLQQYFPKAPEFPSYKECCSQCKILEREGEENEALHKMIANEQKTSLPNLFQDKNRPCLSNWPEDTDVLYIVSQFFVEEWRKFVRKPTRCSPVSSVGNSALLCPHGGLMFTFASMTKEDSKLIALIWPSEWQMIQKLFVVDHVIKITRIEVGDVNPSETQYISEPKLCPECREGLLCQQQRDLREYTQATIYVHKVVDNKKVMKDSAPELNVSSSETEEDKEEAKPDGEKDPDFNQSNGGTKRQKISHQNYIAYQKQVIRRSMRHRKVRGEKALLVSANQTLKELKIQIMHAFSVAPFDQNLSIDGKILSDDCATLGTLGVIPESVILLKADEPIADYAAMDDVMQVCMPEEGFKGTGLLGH
# Outline: as §1
# [5] = biological target: T4, USP5 (UniProt P45974)
# T4 sequence (whole entry): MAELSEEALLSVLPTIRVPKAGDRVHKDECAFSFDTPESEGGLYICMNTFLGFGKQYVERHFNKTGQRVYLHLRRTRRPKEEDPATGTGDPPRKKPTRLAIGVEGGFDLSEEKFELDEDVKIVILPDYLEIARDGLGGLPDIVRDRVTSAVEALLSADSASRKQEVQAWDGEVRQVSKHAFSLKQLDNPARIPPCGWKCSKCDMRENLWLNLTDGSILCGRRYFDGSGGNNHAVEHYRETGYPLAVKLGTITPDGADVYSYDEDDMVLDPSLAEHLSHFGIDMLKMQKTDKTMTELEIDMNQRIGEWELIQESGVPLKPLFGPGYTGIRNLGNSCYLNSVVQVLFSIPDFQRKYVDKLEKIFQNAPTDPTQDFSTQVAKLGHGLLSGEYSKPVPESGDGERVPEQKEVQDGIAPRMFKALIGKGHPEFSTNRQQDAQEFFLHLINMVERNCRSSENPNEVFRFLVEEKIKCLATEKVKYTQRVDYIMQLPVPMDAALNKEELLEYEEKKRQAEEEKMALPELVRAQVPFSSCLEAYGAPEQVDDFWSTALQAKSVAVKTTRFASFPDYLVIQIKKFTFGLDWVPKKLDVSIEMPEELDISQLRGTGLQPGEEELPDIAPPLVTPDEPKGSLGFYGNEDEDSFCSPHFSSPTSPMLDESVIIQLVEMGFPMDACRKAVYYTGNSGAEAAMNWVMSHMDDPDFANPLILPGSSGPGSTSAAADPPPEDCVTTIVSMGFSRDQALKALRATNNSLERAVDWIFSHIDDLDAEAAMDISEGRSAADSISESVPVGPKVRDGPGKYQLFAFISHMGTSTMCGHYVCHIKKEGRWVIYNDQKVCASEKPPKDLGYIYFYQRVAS
# Outline: as §1
# [6] = biological target: USP54 (UniProt Q70EL1)
# Outline: as §1
# [7] = biological target: USP7 (UniProt Q93009)
# Outline: as §1
# [8] = biological target: T5, USP8 (UniProt P40818)
# T5 sequence (whole entry): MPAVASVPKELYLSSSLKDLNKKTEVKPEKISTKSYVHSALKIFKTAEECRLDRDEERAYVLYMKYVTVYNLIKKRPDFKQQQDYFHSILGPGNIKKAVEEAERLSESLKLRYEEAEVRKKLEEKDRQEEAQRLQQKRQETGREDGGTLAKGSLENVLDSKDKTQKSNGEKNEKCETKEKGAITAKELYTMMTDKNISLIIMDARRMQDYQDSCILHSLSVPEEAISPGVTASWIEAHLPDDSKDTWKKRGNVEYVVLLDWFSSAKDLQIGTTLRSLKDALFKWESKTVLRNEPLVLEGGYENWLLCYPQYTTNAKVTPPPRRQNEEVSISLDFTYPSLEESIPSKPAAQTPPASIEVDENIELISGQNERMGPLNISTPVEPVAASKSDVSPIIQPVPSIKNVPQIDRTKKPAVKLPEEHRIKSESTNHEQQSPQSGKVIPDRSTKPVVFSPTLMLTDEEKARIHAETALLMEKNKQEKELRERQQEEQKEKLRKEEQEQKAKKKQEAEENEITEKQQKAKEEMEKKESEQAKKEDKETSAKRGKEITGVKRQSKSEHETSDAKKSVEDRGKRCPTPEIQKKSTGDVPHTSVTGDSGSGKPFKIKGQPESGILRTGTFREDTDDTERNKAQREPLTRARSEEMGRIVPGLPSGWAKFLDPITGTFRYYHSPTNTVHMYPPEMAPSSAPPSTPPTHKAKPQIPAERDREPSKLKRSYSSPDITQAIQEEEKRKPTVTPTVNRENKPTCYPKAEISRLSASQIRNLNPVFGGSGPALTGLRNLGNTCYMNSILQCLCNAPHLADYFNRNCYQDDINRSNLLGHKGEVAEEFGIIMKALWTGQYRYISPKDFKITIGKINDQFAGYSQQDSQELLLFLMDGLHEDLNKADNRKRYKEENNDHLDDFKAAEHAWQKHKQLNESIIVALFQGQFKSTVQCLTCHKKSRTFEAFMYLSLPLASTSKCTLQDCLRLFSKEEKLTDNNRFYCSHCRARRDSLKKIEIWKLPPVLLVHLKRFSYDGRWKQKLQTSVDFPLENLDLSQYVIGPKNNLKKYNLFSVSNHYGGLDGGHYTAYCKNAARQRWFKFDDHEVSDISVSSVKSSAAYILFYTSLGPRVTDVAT
# Outline: as §1
# [9] = biological target: USP9X (UniProt Q93008)
# Outline: as §1
# [10] = biological target: UniProt O00487
# Outline: as §1
# USP7, sequence (Q93009 whole entry, looked up): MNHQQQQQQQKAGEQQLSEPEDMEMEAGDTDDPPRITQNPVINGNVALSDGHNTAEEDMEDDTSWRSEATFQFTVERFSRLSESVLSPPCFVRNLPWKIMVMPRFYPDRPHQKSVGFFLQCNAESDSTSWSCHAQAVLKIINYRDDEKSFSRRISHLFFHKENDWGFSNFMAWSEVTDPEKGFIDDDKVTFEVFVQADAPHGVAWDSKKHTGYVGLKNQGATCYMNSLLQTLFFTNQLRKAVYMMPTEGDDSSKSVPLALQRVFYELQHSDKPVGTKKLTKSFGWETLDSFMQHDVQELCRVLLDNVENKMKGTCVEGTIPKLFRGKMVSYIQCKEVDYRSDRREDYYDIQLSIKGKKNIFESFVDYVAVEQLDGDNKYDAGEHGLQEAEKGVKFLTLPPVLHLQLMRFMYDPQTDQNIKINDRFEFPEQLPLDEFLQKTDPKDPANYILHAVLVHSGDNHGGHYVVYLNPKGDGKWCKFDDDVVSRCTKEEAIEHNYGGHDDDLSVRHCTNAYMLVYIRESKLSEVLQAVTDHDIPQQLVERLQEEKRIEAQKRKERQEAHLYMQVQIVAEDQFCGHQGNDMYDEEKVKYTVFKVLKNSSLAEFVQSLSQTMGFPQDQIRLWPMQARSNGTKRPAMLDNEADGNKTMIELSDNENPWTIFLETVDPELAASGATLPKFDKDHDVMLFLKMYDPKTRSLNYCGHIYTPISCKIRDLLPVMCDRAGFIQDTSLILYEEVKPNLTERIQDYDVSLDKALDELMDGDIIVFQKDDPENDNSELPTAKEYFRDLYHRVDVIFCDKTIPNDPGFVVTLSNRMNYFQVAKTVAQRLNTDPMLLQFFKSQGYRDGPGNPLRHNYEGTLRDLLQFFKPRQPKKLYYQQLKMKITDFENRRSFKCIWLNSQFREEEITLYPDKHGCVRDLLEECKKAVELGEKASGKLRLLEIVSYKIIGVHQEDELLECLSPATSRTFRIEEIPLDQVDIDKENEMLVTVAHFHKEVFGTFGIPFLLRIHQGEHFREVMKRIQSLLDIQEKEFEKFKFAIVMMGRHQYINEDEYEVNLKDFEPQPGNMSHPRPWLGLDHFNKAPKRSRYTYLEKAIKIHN
# USP54, sequence (Q70EL1 whole entry): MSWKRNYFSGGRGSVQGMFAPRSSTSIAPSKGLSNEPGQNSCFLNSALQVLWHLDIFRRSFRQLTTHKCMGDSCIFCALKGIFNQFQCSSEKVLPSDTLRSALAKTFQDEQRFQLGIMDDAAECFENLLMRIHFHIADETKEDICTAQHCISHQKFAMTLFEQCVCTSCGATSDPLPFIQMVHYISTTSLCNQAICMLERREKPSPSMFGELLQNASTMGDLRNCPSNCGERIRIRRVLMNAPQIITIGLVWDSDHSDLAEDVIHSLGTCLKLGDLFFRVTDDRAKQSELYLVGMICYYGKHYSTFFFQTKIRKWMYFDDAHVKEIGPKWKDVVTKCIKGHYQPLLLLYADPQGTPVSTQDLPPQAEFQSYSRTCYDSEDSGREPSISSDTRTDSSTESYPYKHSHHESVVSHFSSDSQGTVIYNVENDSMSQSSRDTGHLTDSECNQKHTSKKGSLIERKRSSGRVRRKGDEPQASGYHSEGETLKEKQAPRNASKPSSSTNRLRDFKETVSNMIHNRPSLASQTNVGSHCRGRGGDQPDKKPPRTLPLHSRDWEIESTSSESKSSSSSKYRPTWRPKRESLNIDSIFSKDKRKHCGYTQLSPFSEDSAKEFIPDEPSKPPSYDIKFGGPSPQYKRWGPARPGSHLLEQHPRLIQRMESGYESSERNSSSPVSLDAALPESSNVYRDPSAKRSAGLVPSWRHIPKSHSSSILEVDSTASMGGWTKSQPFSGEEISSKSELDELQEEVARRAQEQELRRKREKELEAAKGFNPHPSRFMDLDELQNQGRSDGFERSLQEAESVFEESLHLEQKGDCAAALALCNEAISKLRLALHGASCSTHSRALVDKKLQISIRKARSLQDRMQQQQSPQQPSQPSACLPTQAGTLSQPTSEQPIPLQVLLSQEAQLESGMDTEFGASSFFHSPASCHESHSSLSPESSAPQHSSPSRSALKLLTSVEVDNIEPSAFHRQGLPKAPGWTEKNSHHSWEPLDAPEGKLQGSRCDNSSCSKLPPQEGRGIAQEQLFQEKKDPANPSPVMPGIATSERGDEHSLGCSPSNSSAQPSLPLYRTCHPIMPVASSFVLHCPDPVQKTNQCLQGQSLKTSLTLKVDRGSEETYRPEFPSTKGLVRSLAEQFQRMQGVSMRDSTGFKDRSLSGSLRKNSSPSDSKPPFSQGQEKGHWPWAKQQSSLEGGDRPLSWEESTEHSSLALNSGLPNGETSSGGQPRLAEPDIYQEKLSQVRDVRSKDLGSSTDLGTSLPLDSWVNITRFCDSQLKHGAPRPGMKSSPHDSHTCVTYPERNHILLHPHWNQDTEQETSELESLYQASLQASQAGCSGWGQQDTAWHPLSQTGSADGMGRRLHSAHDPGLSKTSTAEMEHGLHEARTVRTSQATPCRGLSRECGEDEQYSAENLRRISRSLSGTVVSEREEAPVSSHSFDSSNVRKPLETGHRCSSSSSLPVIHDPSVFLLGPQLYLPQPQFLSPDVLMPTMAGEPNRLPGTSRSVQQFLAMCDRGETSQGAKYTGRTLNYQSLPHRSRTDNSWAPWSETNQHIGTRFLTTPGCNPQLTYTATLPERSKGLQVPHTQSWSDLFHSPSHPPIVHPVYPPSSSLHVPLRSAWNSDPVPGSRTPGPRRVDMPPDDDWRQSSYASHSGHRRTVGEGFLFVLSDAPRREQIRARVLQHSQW
# USP46, sequence (P62068 whole entry): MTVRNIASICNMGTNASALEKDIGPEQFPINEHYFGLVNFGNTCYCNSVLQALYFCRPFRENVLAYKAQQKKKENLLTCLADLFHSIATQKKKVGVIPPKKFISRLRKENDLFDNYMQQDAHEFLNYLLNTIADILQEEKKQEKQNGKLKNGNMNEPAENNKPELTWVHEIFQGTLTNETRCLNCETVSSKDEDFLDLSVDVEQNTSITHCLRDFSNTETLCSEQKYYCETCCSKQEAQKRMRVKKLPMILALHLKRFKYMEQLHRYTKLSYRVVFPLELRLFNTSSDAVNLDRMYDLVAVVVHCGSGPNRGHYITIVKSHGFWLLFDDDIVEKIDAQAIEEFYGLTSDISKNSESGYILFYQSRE
# UniProt O00487, sequence (O00487 whole entry): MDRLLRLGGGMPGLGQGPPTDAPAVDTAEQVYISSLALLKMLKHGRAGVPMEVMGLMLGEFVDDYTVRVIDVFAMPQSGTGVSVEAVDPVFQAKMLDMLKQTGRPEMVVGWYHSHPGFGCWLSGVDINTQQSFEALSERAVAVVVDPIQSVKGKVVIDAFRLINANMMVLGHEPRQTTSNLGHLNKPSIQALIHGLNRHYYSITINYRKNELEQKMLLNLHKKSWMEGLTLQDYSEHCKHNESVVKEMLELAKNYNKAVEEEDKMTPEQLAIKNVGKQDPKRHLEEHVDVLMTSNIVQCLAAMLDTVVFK
compound,measurement,setting,value
O=C(CCl)N1CCN(C(=O)N2CCCCC2)CC1,log2 ratio of Biotin-Ahx-Ub-VS probe labelling,[1],0.232
same,log2 ratio of Biotin-Ahx-Ub-VS probe labelling,[2],-0.637
same,log2 ratio of Biotin-Ahx-Ub-VS probe labelling,[3],-0.616
same,log2 ratio of Biotin-Ahx-Ub-VS probe labelling,[4],-0.949
same,log2 ratio of Biotin-Ahx-Ub-VS probe labelling,[5],-1.13 (active)
same,log2 ratio of Biotin-Ahx-Ub-VS probe labelling,[6],0.892
same,log2 ratio of Biotin-Ahx-Ub-VS probe labelling,[7],-1.12 (active)
same,log2 ratio of Biotin-Ahx-Ub-VS probe labelling,[8],-0.843
same,log2 ratio of Biotin-Ahx-Ub-VS probe labelling,[9],-1.11 (active)
same,log2 ratio of Biotin-Ahx-Ub-VS probe labelling,[10],-0.0311
